Screens deposited in PubChem by National Center for Advancing Translational Sciences (NCATS).
This is a sample that favours compounds with a hit; in the whole collection about 7.5% have one here.
Rab9 prom act: activates the Rab9 promoter. Huh7 Rab9 promoter-luciferase reporter, luminescence, 24 h. Potency, µM (doses to about 9.22 µM), for inactives: top-dose activation, negative = inhibition, usual class: activators. 320,000 compounds, 2.8% hits; further: % of control where 0% means no effect; nearly all actives have a fitted effect of over 60% in size
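Using Huh7 cells stably transfected with Rab9 promoter–luciferase, compounds were incubated 24 h at 37 °C, 5% CO2; luciferase luminescence was read 10 min after reagent addition.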
NPC1 prom act: activators of NPC1 promoter; Potency, µM (top dose mostly 9.22 µM), for the others: at the top dose activation, most hits filed as activators; Huh7 NPC1 promoter luciferase reporter, 24 h; 320,000 compounds, 2.4% hits; further: % of control where 0% means no effect; nearly all actives have a fitted effect of over 60% in size
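Luminescence read-out of NPC1 promoter-driven luciferase in stably transfected Huh7 cells; compounds delivered in DMSO and left 24 h at 37C, 5% CO2, qHTS titration format.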
SMN2 splice enh: increases expression of the SMN2 splice variant | 210,000 compounds, 2.8% hits | HEK293 SMN2-luciferase splicing reporter, luminescence, 30-36 h | Potency, µM (highest dose often 46.1 µM), inactives show at the top dose activity change, positive = activation, actives largely listed as activators; further: % of control where 0% means no effect; nearly all actives have a fitted effect of over 55% in size
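qHTS luciferase splicing reporter: luminescence rises when SMN2 exon 7 is included in transfected HEK293 cells. Compound exposure lasted 30-36 h at 37C, with 4.5 mM final sodium butyrate as control, followed by a ONE-Glo read.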
FLuc counter: counter-screen for miR-21 project: firefly luciferase inhibitors or activators | P08659 | 360,000 compounds, 6.9% hits | Potency, µM (doses to about 57.5 µM), for the others: at the top dose activity change, negative = inhibition, usual class: inhibitors | purified FLuc, Km substrates, luminescence inhibition;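 further: plate controls were vehicle for no effect and reference inhibitor for full effect; nearly all actives have a fitted effect of over 55% in size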
Target sequence (P08659 whole entry, looked up): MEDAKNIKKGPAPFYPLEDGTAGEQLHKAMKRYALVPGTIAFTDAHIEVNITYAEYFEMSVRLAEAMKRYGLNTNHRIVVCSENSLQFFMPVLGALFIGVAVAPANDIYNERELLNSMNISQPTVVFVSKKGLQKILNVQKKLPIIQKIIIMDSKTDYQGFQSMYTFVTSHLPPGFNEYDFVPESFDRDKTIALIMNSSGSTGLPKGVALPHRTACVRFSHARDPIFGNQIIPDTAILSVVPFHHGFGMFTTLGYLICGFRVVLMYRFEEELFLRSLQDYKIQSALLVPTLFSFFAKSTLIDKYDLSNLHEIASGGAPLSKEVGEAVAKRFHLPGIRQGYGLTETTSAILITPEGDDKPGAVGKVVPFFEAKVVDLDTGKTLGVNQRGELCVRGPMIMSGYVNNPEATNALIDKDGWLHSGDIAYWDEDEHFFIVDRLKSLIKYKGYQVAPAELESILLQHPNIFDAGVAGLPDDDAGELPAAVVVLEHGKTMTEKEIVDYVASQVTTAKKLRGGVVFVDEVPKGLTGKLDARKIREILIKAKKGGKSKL
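Purified P. pyralis luciferase, 10 nM final, with Km-level 10 uM D-luciferin and 10 uM ATP in 50 mM Tris acetate pH 7.5, 10 mM Mg acetate, 0.01% Tween-20, 0.05% BSA; 6-point qHTS titration about 60 µM downward; luminescence read.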
ELG1 genotoxic: genotoxicity induction in ELG1-luciferase HEK293T cells. HEK293T ELG1-luciferase reporter, luminescence, 16 h. Potency, µM (highest dose often 46 µM), inactives show at the highest dose activity change, positive = activation, hits mostly activators. 330,000 compounds, 1.3% hits. AID 504466; further: % of control where 0% means no effect; nearly all actives have a fitted effect of over 60% in size
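16 hr compound incubation (37 °C, 5% CO2) of HEK293T cells carrying luciferase-tagged ELG1; luciferase then measured by ONE-Glo luminescence after 30 min at RT.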
Active calls of the source: *; ? = inconclusive; . = not tested or not shown; [ ] = another dose, or the depositor's remark. The call rests on the fitted dose curve; in most records, active means well fitted curve in the direction sought with a large enough effect; inconclusive means small, poorly fitted or top-dose-only effect, or another doubt; inactive means no such curve, though single readings can be large; an effect the other way counts as inactive or inconclusive. Potency means the concentration at half of the fitted maximal effect.

SMILES	Rab9 prom act	NPC1 prom act	SMN2 splice enh	FLuc counter	ELG1 genotoxic
Nc1c(-c2ccccc2)cnn1-c1cccc([N+](=O)[O-])c1	?	?	19%	15µM*	?
CSc1nc(N2CCN(c3ccccc3Cl)CC2)c2ccccc2n1	-1%	-8%	.	1%	-1%
Cc1ccc(Nc2nc(N/N=C/c3c[nH]c4ccccc34)nc(N3CCOCC3)n2)cc1	1%	0%	8%	?	-8%
Cc1cc(N/N=C/c2ccccc2F)nc(NCc2ccccc2)n1	1%	-1%	.	15µM*	-6%
COc1cc(OC)cc(C(=O)N[C@H](C(=O)Nc2cc(F)ccc2C)C(C)C)c1	-1%	-5%	.	0%	2%
Cc1ccn(CCC(=O)O)n1	-4%	2%	.	0%	3%
O=C(NCc1ccco1)c1ccc2c(c1)C(=O)c1ccccc1-2	16%	4%	-7%	?	15µM*
Cc1ccc(NC(=O)Nc2ccc(Cl)cn2)cc1	4µM*	13%	11µM*	?	?
CCOC(=O)C1CCCN(C(=O)c2cn(CC(C)C)c(=O)c3cc(OC)c(OC)cc23)C1 (configuration not stated)	1%	10%	12%	2%	3%
Cc1ccc(/C=N/NC(=O)c2cccs2)o1	2%	16%	9%	17µM*	14%
CC1CCCC(C)N1CCCNC(=O)c1ccc2nc(N3CCCCC3)sc2c1 (configuration not stated)	?	3.2µM*	.	-11%	11%
COCCn1c(=S)[nH]c2sc3c(c2c1=O)CCC(C)C3 (configuration not stated)	3%	-1%	.	17µM*	-7%
Fc1ccc(NC(=S)NCCN2CCOCC2)cc1	-2%	-1%	.	5%	-2%
O=C(O)CSc1nc(-c2cccs2)cc(C(F)(F)F)n1	6%	-4%	-6%	-14%	0%
O=c1oc2ccccc2nc1/C=C(O)/C=C\c1ccccc1	0%	10%	5%	-17%	-6%
Cc1c(C(=O)N2CCOCC2)oc2ccc(S(=O)(=O)N3CCCC3)cc12	0.016µM*	?	2%	-6%	.
COc1ccc(C#Cc2ccc3c(c2)c(=O)c2ccccc2n3C)cc1	15%	16%	.	12µM*	-3%
O=C(Nc1cccc(F)c1)c1ccc2ncsc2c1	3.5µM*	2.2µM*	.	13µM*	16%
COc1cc(/C=N\Nc2nc(-c3ccc(C)cc3)c(NC(C)=O)s2)ccc1O	0%	-3%	.	?	2%
O=C(CN(Cc1ccco1)C(=O)CNS(=O)(=O)c1ccc(F)cc1)NCc1ccc(F)cc1	-4%	0%	13%	2%[2.3 µM]	-3%
O=C(Nc1ccccn1)c1ccco1	?	?	?	?	9%
COc1ccc(NC(=O)CSc2nc3ccccc3c(=O)[nH]2)cc1S(N)(=O)=O	0%	1%	.	19µM*	2%
NC(=O)c1cccnc1Nc1cccc([N+](=O)[O-])c1	1.8µM*	4µM*	.	15µM*	?
COc1ccc(-c2nsc(SCC(=O)NCC3CCCO3)n2)cc1 (configuration not stated)	?	11%	-24%	15µM*	9%
COc1ccc(N2CCN(S(=O)(=O)c3ccc4oc(=O)ccc4c3)CC2)cc1	0%	-2%	.	2%	10%
SMILES	Rab9 prom act	NPC1 prom act	SMN2 splice enh	FLuc counter	ELG1 genotoxic
OCC[C@@H]1C[C@@H](O)[C@H](O)[C@@]2(Cc3ccccc3CCO2)O1	-5%	-1%	.	0%	2%
COc1ccc(OC)c(NC(=O)N2CCCC(C(=O)c3ccccc3OC)C2)c1 (configuration not stated)	-3%	1%	.	-3%	-2%
Cc1ccc(-c2cc(C(=O)N3CC(C)CC(C)C3)c3ccccc3n2)o1 (configuration not stated)	2%	1%	.	12µM*	-1%
CCOC(=O)C1=NN(C(=O)c2ccc(OC)cc2)C(O)(c2ccc(Cl)cc2)C1 (configuration not stated)	-8%	-1%	12%	-14%	-6%
COc1ccc(-c2nnc(SCC(C)C)o2)cc1	0.63µM*	1µM*	.	1.5µM*	?
CC1CCN(c2nc3ccc(C(=O)NCc4ccccc4)cc3s2)CC1	.	.	-24%	12µM*	.
NC(C(=O)O)c1cc(O)c(Cl)c(O)c1 (configuration not stated)	.	.	8%	.	.
CC(=O)N=C1SC2CS(=O)(=O)CC2N1c1ccc(-c2nc3ccc(C)cc3s2)cc1 (configuration not stated)	0.89µM*	2.8µM*	18µM*	9.5µM*	?
Cc1csc(NC(=O)c2ccccc2C(=O)O)n1	-4%	-5%	-3%	0%	-3%
COc1cccc(/C=C2\SC(=S)N(CCCC(=O)Nc3ccc(C(=O)O)cc3)C2=O)c1	-13%	-3%	.	21µM*	1%
O=C(OCC(=O)N1CCCc2ccccc21)c1cc(Br)ccc1O	4%	-1%	.	-7%	0%
CCOc1ccccc1NC(=O)Cn1nnc(C(=O)NCc2ccc(F)cc2)c1N	.	.	-2%	1%	.
O=C1/C(=C/c2cccnc2)Cc2ccc(Cl)cc21	5%	6%	.	12µM*	-2%
CCCCN(C)c1nnc(NC(=O)Nc2cccc(C(C)=O)c2)s1	.	.	.	-9%	.
CCc1ccc(NC(=O)CSc2nnnn2C)cc1	?	?	.	24µM*	13%[9.26 µM]
COc1ccc(-c2cn3cccc(C)c3n2)cc1F	2.5µM*	?	5.6µM*	6µM*	4.6µM*
O=C(Nc1ccc(NC(=O)c2ccc(Cl)cc2Cl)cc1)c1cccs1	5%	-3%	.	-2%	15%
Cc1cc(S(=O)(=O)NCCc2csc(-c3cccc(F)c3)n2)ccc1F	.	.	.	-12%	.
CCOC(=O)N1CCN(c2c(NCC3CCCO3)c(=O)c2=O)CC1 (configuration not stated)	-8%	-3%	-3%	-1%	3%
CC(=O)C(Sc1nccc(-c2cccs2)n1)C(C)=O	?	16%	29%	-8%	8%
CCCCNC(=O)CNC(=O)c1nn(-c2ccc(OC)c(Cl)c2)c(=O)c2ccccc12	-2%	0%	.	0%	4%
Cc1cccc(-c2nc(-c3ccc4c(c3)[nH]c(=O)n4C)no2)c1	.	.	.	1%	.
CCOc1ccc2nc(NC(=S)NCc3ccccc3)sc2c1	12%	9%	-8%	-13%	14%
Cc1ccccc1-n1c(Cn2c(=O)sc3ccccc32)nnc1SCC(N)=O	-3%	4%	-5%	0%	-5%
COc1cc(NC(=O)c2ccccc2)cc(OC)c1	?	6.3µM*	?	19µM*	?
COc1cc(C)ccc1OCc1cc(C(=O)N2CCC(c3ccc(F)cc3)C2)no1 (configuration not stated)	2.2µM*	2.2µM*	.	7.6µM*	?
O=C(N/N=C/c1ccc(O)cc1)c1cccc(N/N=C/c2ccc(O)cc2)c1	0.89µM*	0.56µM*	.	2.1µM*	?
Cc1cc(C)n2nc(C(=O)OCC(=O)c3cc(C)n(CC4CCCO4)c3C)nc2n1 (configuration not stated)	-4%	1%	6%	-17%	-1%
